Measurements as given in PubChem BioAssay (NCI).
Compounds without any hit were thinned out: in the full panel of roughly 83,000, 20% have a hit.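 Each cell line was grown in a 96-well plate and treated with one concentration of compound for 48 hours. Values below 10 were considered active.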 Unmarked numbers belong to inactive results. Active and inactive are the calls of the source.

tested on: MDA-MB-468 breast; assay: NCI-60 one-dose screen, 48 h (100 = growth as untreated, 0 = no growth, -100 = all killed); settings: 10 µM unless noted

SMILES	growth
CC(=O)N1N=C(c2ccc(Nc3nc(Nc4ccc(F)cc4)nc(Nc4ccc(Cl)cc4)n3)cc2)CC1c1ccc(Cl)cc1 (stereo not drawn)	104%
CCc1ccc(CCC(=O)Nc2ncc(Cc3cc(Cl)ccc3Cl)s2)o1	-23% (active)
CNC1CCc2c(sc(NC(=O)c3ccc(C(C)(C)C)cc3)c2C(N)=O)C1 (stereo not drawn)	-37.2% (active)
